These results are taken from PubChem BioAssay (NCATS).

Test [1] deals with Phospholipid hydroperoxide glutathione peroxidase GPX4 (Homo sapiens) (UniProt P36969). In words: Primary qHTS Assay for Inhibitors of Recombinant Selenoprotein Glutathione Peroxidase 4 (GPX4) (AID 1845192). Also: nearly all actives have a fitted effect of over 65% in size. Also: potency is read from the fitted curve at half-maximal effect. The method in brief:
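NADPH consumption followed by fluorescence at 340/450 nm, t=0 and after 15 min at room temperature. Reaction started with cumene hydroperoxide (0.5 mM final) after 30 min compound–GPX4 preincubation; final 200 nM GPX4, 100 nM GR, 1 mM GSH, 0.5 mM NADPH.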
For orientation: In qHTS, concentration-response curves come from the screen itself.

Test [2] in a line: Quantitative High-Throughput drug screen in 47 multiple myeloma cell lines against the NCATS MIPE library collection: FR4_PLB cell viability assay (AID 1918924; also: nearly all actives have a fitted effect of over 35% in size; also: potency is read from the fitted curve at half-maximal effect;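 as to viability (% of DMSO control): 100% = DMSO-treated cells and 0% = wells with media only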). Summed up: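 Approved and investigational drugs from MIPE 4.0 were added by pin tool to 500 cells per well. After 48 hours at 37C, ATP-based CellTiter-Glo luminescence indicated remaining viability.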
In test [3] the target is Luciferin 4-monooxygenase (Photinus pyralis) (UniProt P08659). In words: Primary firefly luciferase (FLuc) qHTS assay for identification of artifact compounds. (AID 1845220).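 Also: series mostly up to about 54 µM; plate controls were DMSO vehicle for no effect and no enzyme for full effect; nearly all actives have a fitted effect of over 60% in size.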 Summed up:
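Cell-free, 1536-well qHTS. Buffer pH 7.6 with 0.01% Tween-20 and 0.05% BSA; 10 uM D-luciferin, 10 uM ATP; 10 nM P. pyralis luciferase; luminescence after 5 min.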

Test [4] can be described thus: Primary fluorescence-based thiol-reactive (MSTI) qHTS assay for identification of artifact compounds. (AID 1845221). Also: nearly all actives have a fitted effect of over 65% in size. Also: potency is read from the fitted curve at half-maximal effect. The method in brief:
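A multi-concentration qHTS design tested compounds against 4 uM MSTI, pH 7.4 phosphate-buffered saline. Plates were protected from light for 1 h at room temperature before imaging fluorescence.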

Test [5] concerns Nanoluciferase (engineered Oplophorus gracilirostris luciferase). In words: Primary Nanoluciferase (NLuc) qHTS assay for identification of artifact compounds. (AID 1845222).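 Also: series mostly up to about 54 µM; 0% = DMSO and -100% = no enzyme.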 Summed up: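 Compounds are pinned into diluted (1:55) conditioned medium of NLuc-expressing S16 cells and held 15 min at room temperature protected from light. Nano-Glo substrate follows, and luminescence is read 5 min later.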

A short description of test [6]: Primary redox qHTS assay for identification of artifact compounds. (AID 1845223).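 Also: 0% = DMSO and 100% = reference compound.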 The method in brief: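 Redox-cycling detection via DTT (250 uM final) oxidation coupled to Amplex Red (25 uM)/HRP (250 mU/mL) in HBSS. 15 min preincubation plus 30 min after DTT, room temperature. Ex/Em 525/598 nm; 4-parameter Hill fit against DMSO and 10 uM DA3003.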

“And” between values parts separate entries of the source, which are not always exact repeats. Equal values may be shown once. Records with an inconclusive call do not appear. Where a structure was tested more than once in an assay, its records may differ in their call. The source made the active and inactive calls. Calls follow the shape of the dose curve; as a rule, active = well fitted curve in the direction sought with a large enough effect; inconclusive = small, poorly fitted or top-dose-only effect, or another doubt; inactive = no such curve, though single readings can be large; an effect the other way counts as inactive or inconclusive.

Chain of Phospholipid hydroperoxide glutathione peroxidase GPX4 (Homo sapiens) (P36969 whole entry, looked up): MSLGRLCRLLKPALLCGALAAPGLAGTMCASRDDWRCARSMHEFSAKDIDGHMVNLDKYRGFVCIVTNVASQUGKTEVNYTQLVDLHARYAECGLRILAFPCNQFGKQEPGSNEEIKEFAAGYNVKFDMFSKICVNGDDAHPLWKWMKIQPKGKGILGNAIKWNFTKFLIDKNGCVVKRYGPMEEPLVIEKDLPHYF

Turning to `COc1ccc(CC2c3cc(OC)c(OC)cc3CC[N+]2(C)CCC(=O)OCCCCCOC(=O)CC[N+]2(C)CCc3cc(OC)c(OC)cc3C2Cc2ccc(OC)c(OC)c2)cc1OC` (configuration not stated), the Potency entry in test [1] is “inactive”. Further, the viability (% of DMSO control) in test [2] was 122% [at 5.15 µM] (inactive).
For the molecule `CC(C)=CCCC(C)=CCCC(C)=CCSc1ccccc1C(=O)O`, the Potency in test [2] is 1.18 µM (active).
In the case of `Cc1cc(N2CCOCC2)cc2[nH]c(-c3c(NC[C@@H](O)c4cccc(Cl)c4)cc[nH]c3=O)nc12`, the Potency result in test [3], in test [5] and in test [6] was “inactive” throughout. Besides, the results for the Potency in test [4] and in test [2] were 1.68 µM (active) and 23.5 µM (active), respectively.
As to `CS(=O)(=O)c1ccc(-c2cnc(N)c(C(=O)Nc3ccccc3)n2)cc1`, the Potency result in test [1], in test [4], in test [5] and in test [6] was “inactive” throughout. For the same molecule, in test [2], the Potency was 18.7 µM (active).
Regarding `CNc1nccc(-c2cccnc2Oc2cc(C(=O)Nc3cccc(C(F)(F)F)c3)ccc2C)n1`, the Potency entry in test [1], in test [4] and in test [5] was “inactive” throughout. Further, the Potency in test [2] was 16.6 µM (active).
Consider `Clc1cccc(-n2nnnc2NCc2ccccc2Oc2ccccn2)c1Cl`, for which the Potency entry in test [1], in test [4], in test [5] and in test [2] was “inactive” throughout.
In the case of `CC(C)(C)c1cnc(CSc2cnc(NC(=O)C3CCNCC3)s2)o1`, in test [1], the Potency entry is “inactive”. The Potency in test [2] was 0.0935 µM (active).
For `COC(=O)[C@]12CCC(C)(C)C[C@@H]1[C@@H]1C(=O)C=C3[C@@]4(C)C=C(C#N)C(=O)C(C)(C)[C@@H]4CC[C@@]3(C)[C@]1(C)CC2`, the Potency in test [2] is 0.372 µM (active).
As to `O=c1[nH]nc(Sc2ncc([N+](=O)[O-])s2)n1-c1ccc2c(c1)OCCO2`, the Potency result in test [1] was “inactive”. In test [2], the Potency is 7.43 µM (active).
Take `CC1(C)OC2=C(C(=O)c3ccccc3C2=O)[C@H](NCc2ccccc2)[C@H]1O`: the Potency in test [2] is 2.64 µM (active).
Take `CNC(=O)c1c(F)cccc1Nc1nc(Nc2cc3c(cc2OC)CCN3C(=O)CN(C)C)nc2[nH]ccc12`: the Potency entry in test [1] and in test [5] was “inactive” in each case. The Potency in test [4] was 1.06 µM (active); in test [2], 10.5 µM (active).
Take `OCc1ccc(-c2ccc(-c3ccc(CO)s3)o2)s1`: the Potency result in test [1] and in test [6] was “inactive” throughout. Moreover, the Potency in test [4] is 2.6 µM (active).
Turning to `CCC1=C[C@@H]2CN(C1)Cc1c([nH]c3ccccc13)[C@@](C(=O)OC)(c1cc3c(cc1OC)N(C)[C@@H]1[C@@](O)(C(=O)OC)[C@H](OC(C)=O)[C@]4(CC)C=CCN5CC[C@]31[C@@H]54)C2`, in test [2], the Potency was 0.0047 µM (active).
As for `CC(=O)OCCN1C(=O)c2c(C)nc3ccc(S(=O)(=O)N4CCOCC4)cc3c2C1=O`, the Potency entry in test [1] and in test [2] was “inactive” each time.
Regarding `CCCCN1CCC(CNC(=O)c2c3n(c4ccccc24)CCCO3)CC1`, the Potency in test [2] is 11.8 µM (active).
In the case of `COc1ccc(C=Cc2cc(OC)c(OC)c(OC)c2)cc1O`, the Potency entry in test [2] was “inactive”.
For `CC=CC1=C(C(=O)O)N2C(=O)[C@H](NC(=O)[C@H](N)c3ccc(O)cc3)[C@@H]2SC1`, the Potency result in test [2] is “inactive”.
On the same count and under the same terms, the value for `Nc1ccc(C(=O)c2cc3c(ccc4ccccc43)[nH]2)cc1` was 1.18 µM (active); that for `Cc1[nH]c2ccccc2c1CCNCc1ccc(C=CC(=O)NO)cc1` was 0.0469 µM (active).
As for `CNC(=O)c1nn(C)c2c1C(C)(C)Cc1cnc(Nc3ccc(N4CCN(C)CC4)cc3)nc1-2`, the Potency result in test [1] and in test [5] was “inactive” each time. For the same molecule, in test [2], the Potency was 1.66 µM (active).
With `COCCn1c2c([n+](Cc3cnccn3)c1C)C(=O)c1ccccc1C2=O`, the Potency entry in test [1] was “inactive”. Also, the Potency in test [2] is 0.0105 µM (active).
`O=C(O)CO.[NH2-].[NH2-].[Pt+2]`: the Potency entry in test [2] was “inactive”.
For the molecule `Cc1cccc(C=NNc2cc(N3CCOCC3)nc(OCCc3ccccn3)n2)c1`, in test [2], the Potency is 4.69 µM (active).
For the molecule `Cc1cc(CN2CCN(c3c(Br)cnc4nc(-c5ccc(N6CCN(C)CC6)cc5)[nH]c34)CC2)no1`, the Potency entry is “inactive and 14.3 µM (active)” in test [1]; 18.7 µM (active) in test [2]. Moreover, the Potency result in test [5] was “inactive”.
`Cn1c2cc(S(C)=O)sc2c2cnn(Cc3cccc(N)c3)c(=O)c21` (configuration not stated): the Potency entry in test [1] and in test [2] was “inactive” in each case.
For `CC(=O)Nc1sc2c(c1-c1nc3ccccc3s1)CNC2`, the Potency result in test [3], in test [4], in test [5] and in test [6] was “inactive” throughout. Also, the Potency in test [2] is 20.9 µM (active).
As for `CN(C)CC=CC(=O)Nc1cc2c(Nc3ccc(F)c(Cl)c3)ncnc2cc1O[C@H]1CCOC1`, the Potency in test [2] is 14.8 µM (active).
As to `C1=CCOCc2cc(ccc2OCCN2CCCC2)Nc2nccc(n2)-c2cccc(c2)OCC1`, in test [2], the Potency is 3.32 µM (active).
Same read-out and setting: the value for `CCC[C@H](NC(=O)C(C#N)=Cc1cccc(Br)n1)c1ccccc1` was 2.64 µM (active); that for `CC=C1NC(=O)[C@H]2CSSCCC=C[C@H](CC(=O)N[C@H](C(C)C)C(=O)N2)OC(=O)[C@H](C(C)C)NC1=O` was 0.0105 µM (active); that for `COc1cc2ncnc(Nc3ccc(F)c(Cl)c3)c2cc1NC(=O)C=CCN1CCCCC1` was 26.4 µM (active).
Take `CC(C)(O)c1cc2nc(-c3cnc(N)nc3)nc(N3CCOCC3)c2s1`: the Potency entry in test [1], in test [4], in test [5] and in test [6] was “inactive” throughout. For the same molecule, the Potency in test [2] is 0.235 µM (active).
Regarding `C[C@@H]1CN(CC(=O)Nc2ccc3c(c2)Cc2cccc(-c4cc(=O)cc(N5CCOCC5)o4)c2S3)C[C@H](C)O1`, the Potency in test [2] was 16.6 µM (active).
As for `O=C(C=Cc1cccc(S(=O)(=O)Nc2ccccc2)c1)NO`, the Potency in test [2] is 1.52 µM (active).
On to `CC1=C(CO)C(=O)O[C@@H]([C@@H](C)[C@H]2CC[C@H]3[C@@H]4C[C@H]5O[C@]56[C@@H](O)C=CC(=O)[C@]6(C)[C@@H]4CC[C@]23C)C1`, for which the Potency in test [2] was 0.372 µM (active).
